# Hits are enriched below; roughly 2.2% of the tested compounds scored in any of these assays.
# PLAP act: human PLAP activation; P05187; purified PLAP enzyme, luminescent substrate read-out; hits give high values; activation fold at 20 µM; actives 1.2% (n = 96,000); AID 696; in the data active = activation fold above about 2
# Target sequence (P05187 whole entry, looked up): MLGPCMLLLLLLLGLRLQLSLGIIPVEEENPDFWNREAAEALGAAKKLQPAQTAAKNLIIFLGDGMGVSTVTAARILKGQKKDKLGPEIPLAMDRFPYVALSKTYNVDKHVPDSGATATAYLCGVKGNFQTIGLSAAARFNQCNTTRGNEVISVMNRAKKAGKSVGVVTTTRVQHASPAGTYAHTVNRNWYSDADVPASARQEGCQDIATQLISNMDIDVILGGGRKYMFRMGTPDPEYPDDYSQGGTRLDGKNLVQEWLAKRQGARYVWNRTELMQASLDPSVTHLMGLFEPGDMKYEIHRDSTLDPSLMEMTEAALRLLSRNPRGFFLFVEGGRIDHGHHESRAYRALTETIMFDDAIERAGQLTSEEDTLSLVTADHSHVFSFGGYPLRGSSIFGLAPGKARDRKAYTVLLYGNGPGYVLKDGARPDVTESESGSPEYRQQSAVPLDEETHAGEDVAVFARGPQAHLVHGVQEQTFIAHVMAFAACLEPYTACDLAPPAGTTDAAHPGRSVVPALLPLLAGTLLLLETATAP
# MRP-1 activ: MRP-1 activation | H69AR cells + doxorubicin, viability rescue, CellTiter-Glo | viability increase, % at 10 µM | actives 0.61% (n = 140,000) | AID 799;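 active = viability gain under doxorubicin at or above a set limit, the compound median plus 3 SD, cut at about 4.7% in these data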;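 also: MRP-1 overexpressing cells given doxorubicin 25 µM after compound pretreatment; 18-22 h compound pretreatment then 72 h with doxorubicin before readout; 0% = doxorubicin-only wells and 100% = vehicle-treated cells without doxorubicin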
# FAK blocker: FAK (human) kinase inhibition. Q05397. biochemical FAK kinase activity assay. actives 0.84% (n = 97,000). inhibition, %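 (tested at 7 µM)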;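 also: 0% = DMSO and 100% = reference compound high control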
# PTPN22 inh 2: inhibitors of human LYP (PTPN22) phosphatase; Q9Y2R2; recombinant LYP catalytic domain, DiFMUP fluorescence; inhibition, % at 2 µM; actives 0.21% (n = 96,000); AID 640;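 active = inhibition at 2 µM at or above a set limit, the screen mean plus 3 SD, cut at about 24% in these data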;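 also: 0% = DMSO with enzyme and 100% = enzyme fully blocked by orthovanadate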
# PTPN22 act: activators of human LYP (PTPN22) phosphatase. Q9Y2R2. recombinant LYP, DiFMUP fluorescence; 0 = plate median, 100 = signal doubled. activation, % at 2 µM. actives 0.11% (n = 96,000). AID 697;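 active = activation at 2 µM above a set limit, the mean plus 5 SD, cut at about 37% in these data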
# MRP resist rev: reverses drug resistance mediated by MRP | actives 0.04% (n = 85,000) | H69AR cells + 2 uM doxorubicin, CellTiter-Glo, 72 h | differential viability (reversal), % at 10 µM | AID 602;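 active = viability drop by adding the cancer drug above about 55%, with treated viability meeting a 40% cutoff, limit read from the data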;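 also: viability without doxorubicin minus viability with 2 µM doxorubicin for each compound; larger differential means the compound sensitizes cells more to doxorubicin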
# FAK inh confirm: FAK (human) inhibition confirmed; shares compounds with FAK blocker; FAK kinase biochemical inhibition assay; inhibition, % at 7 µM; actives 28% (n = 750); AID 794
# An asterisk follows results filed as active; · = no result shown. Rule as the data show it, unless noted: active = inhibition above about 19%; inactive = the rest.
SMILES,PLAP act,MRP-1 activ,FAK blocker,PTPN22 inh 2,PTPN22 act,MRP resist rev,FAK inh confirm
Cc1c(O)c(CN2CCCC2)cc2c1oc(=O)c1ccccc12,1.6,0.1,40.4*,-1.7,-0.6,-12.5,11.9
Cc1cc2sc(C(=O)O)c(C)c2s1,·,2.5,-6.7,-6.2,5.7,-1.9,·
Cc1ccc(NC(=S)NNC(=O)Cn2nc(C(F)F)cc2C(F)F)cc1,·,-1.6,·,·,·,·,·
O=C(COc1ccc(/C=N/NC(=O)c2cc3ccccc3o2)cc1Cl)Nc1ccccc1,1.4,-1.7,39.6*,8.7,-10.6,·,35.8*
COc1ccc(NC(=S)N2CCC(N(C)CC3CCCO3)CC2)cc1Cl (stereo not given),·,-1.4,·,·,·,·,·
CC(C)(C)C(=O)NC(=S)NNC(=O)c1sc2ccccc2c1Cl,·,-5.2,·,·,·,·,·
COc1ccc(CCNC(=O)CN(C2CCCCC2)S(C)(=O)=O)cc1OC,1.3,-0.7,20.4*,0.5,-2.9,7.6,1.0
O=C(NC1CC1)C(=O)c1c(-c2ccccc2)[nH]c2ccccc12,·,-1.2,·,·,·,·,·
C/C(=N\NC(=O)Cc1cccc2ccccc12)c1ccncc1,·,-0.5,·,·,·,·,·
COc1ccc(-c2[nH]ncc2/C=N\NS(=O)(=O)c2ccccc2)cc1OC,1.4,-0.8,22.1*,12.5,-12.9,·,14.6
CCCc1cc(C(N)=O)c(NC(=O)c2ccco2)s1,0.8,-4.2,27.3*,-0.6,0.5,7.6,9.9
Nc1nc2ccc([N+](=O)[O-])c(N)c2s1,0.8,-5.4,25.3*,8.0,-3.7,·,6.3
CCOC(=O)CSc1nc(C2CC2)nc2ccccc12,1.1,-0.5,67.5*,-12.0,10.2,6.4,64.6*
O=C(O)CCC(=O)Nc1ccc(Sc2ccc([N+](=O)[O-])cc2)cc1,·,-2.7,·,·,·,·,·
COc1ccc2c3c(cccc13)N(C)N=C2C,1,-2.0,33.6*,-1.9,5.4,·,10.6
CCCNC(=O)Nc1ccc2c(c1)nc(C)n2C,1,0.4,0.2,6.0,-2.8,-5.2,·
O=S(=O)(N/N=C\c1ccc2c(c1)OCO2)c1ccc(Cl)cc1,1.2,-0.8,-2.0,-7.2,12.8,·,·
CC(C(=O)Nc1ncn[nH]1)N1C(=O)c2ccccc2C1=O (stereo not given),·,-2.0,-0.3,-7.2,4.0,16.3,·
O=c1c2ccccc2nc2ccc(NCc3ccco3)nn12,0.9,-4.0,23.4*,2.8,-0.5,-38.0,1.0
COC(=O)c1c(NC(=O)Cc2cccs2)sc2c1CCCC2,1,-0.6,20.7*,0.7,-1.1,0.8,8.2
COC(=O)C1=C(C)Nc2c(c(=O)n(C)c(=O)n2C)C1c1cccs1 (stereo not given),1.1,-1.4,18.8*,-7.7,6.1,0.1,4.8
COc1ccc2nc(C)cc(SCC(=O)O)c2c1,1.1,-1.9,7.1,10.0,-11.0,-5.5,·
N#C/C(=N\Nc1c(Cl)cccc1Cl)C(=O)NN,1.1,2.2,45.3*,-3.4,1.8,·,33.0*
CSc1nc(SCCO)c2sc3nc(-c4ccco4)c4c(c3c2n1)CC(C)(C)OC4,1.4,-0.8,28.3*,22.4,-22.0,·,1.2
CCOC(=O)CSc1nc(C)c2ccccc2n1,0.7,-0.1,1.4,2.4,-1.5,13.9,·
SMILES,PLAP act,MRP-1 activ,FAK blocker,PTPN22 inh 2,PTPN22 act,MRP resist rev,FAK inh confirm
O=C(N/N=C/c1cccc([N+](=O)[O-])c1)c1cc2ccccc2o1,·,-4.9,·,·,·,·,·
COc1ccc(CNC(=O)COC(=O)c2n[nH]c3ccccc23)cc1OC,·,-2.8,0.3,-4.0,0.8,-2.2,·
CCCN1C(=O)/C(=N\OCC(=O)NCC(F)(F)F)c2ccccc21,·,0.6,·,·,·,·,·
N/C(=N\OC(=O)c1cccc2ccccc12)c1cccc([N+](=O)[O-])c1,0.8,-2.1,28.4*,3.6,1.1,·,6.8
Clc1ccc(-c2n[nH]c3c2CCC3)cc1Cl,0.9,-2.8,27.9*,-0.1,-2.4,-23.5,15.4
CCOC(=O)CSc1nc(C(C)C)nc2ccccc12,1,-2.0,37.3*,-4.3,4.2,-21.6,23.6*
COc1ccc2nc(C)cc(SCC(=O)N/N=C/c3cccc4ccccc34)c2c1,1.6,-4.7,32.3*,-2.5,0.4,·,22.9*
CCNS(=O)(=O)c1ccc(CCC(=O)NCCC2=CCCCC2)cc1,·,-0.6,·,·,·,·,·
CCN(CC)S(=O)(=O)c1ccc2[nH]c(=O)cc(C(=O)Nc3ccc(C)c(S(=O)(=O)N(CC)CC)c3)c2c1,·,-1.4,·,·,·,·,·
COC(=O)CSc1nc(C(C)C)nc2ccccc12,1.4,-4.3,40.4*,-4.0,0.8,·,22.6*
Cc1cc(C)c(NC(=O)CC(C)(C)C)c(Cl)c1,1.1,-2.9,72.7*,1.5,-4.0,1.3,1.9
N#Cc1c(-c2ccco2)cc(-c2cccnc2)nc1N,0.8,-4.6,19.6*,-1.4,-1.4,-7.2,5.7
CCc1cc(=O)oc2cc3occ(-c4ccc(OC)c(F)c4)c3cc12,·,-4.5,·,·,·,·,·
CC(C)(C)c1nc(SCC(=O)Nc2ccc3c(c2)OCCO3)c2ccccc2n1,0.9,-5.7,19.4*,-4.0,8.3,·,8.0
O=C(NN=C1CCCCCCCCCCC1)c1cccc(S(=O)(=O)N2CCOCC2)c1,·,-1.6,·,·,·,·,·
Cc1ccc(C(=O)c2c(C)oc3c2C(=O)C(=O)c2ccccc2-3)cc1,1,-6.4,21.4*,-2.0,3.4,0.1,13.7
Cc1nc(=O)c(-c2ccccc2)c(C)n1-c1ccccc1O,0.9,2.1,·,·,·,-7.5,·
CCOc1ccc2nc(SCC(=O)N3CCCCCC3)c(C#N)cc2c1,1.1,0.3,24.7*,12.7,-10.4,-49.9,9.2
CCCCC(=O)Nc1sc2c(c1C(N)=O)CCC2,0.9,2.1,19.7*,0.5,-3.9,5.8,12.1
Cn1cc(Br)c(C(=O)NNC(=O)c2ccccc2)n1,·,-0.7,·,·,·,·,·
O=C(NCCc1cccc(F)c1)/C(=C/c1cccnc1)NC(=O)c1ccccc1,·,-2.4,·,·,·,·,·
CCCOc1ccc(N)cc1N,0.8,2.1,22.1*,3.4,-3.7,-13.6,0.0
COc1ccc(/C=C/C(=O)NCc2c(C)nn(C)c2C)cc1COc1ccc(Br)cc1,1.1,3.1,-2.0,-15.8,19.3,·,·
COc1ccc(OC)c(/C=N/NC(=O)CNC(=O)c2ccc(S(=O)(=O)N3CCOCC3)cc2)c1,·,-0.4,·,·,·,·,·
CC(C)c1ccc(C(=O)NN2C(=O)C3CCCCC3C2=O)cc1 (stereo not given),·,1.9,·,·,·,·,·
Cc1ccc(-c2nc(NCc3ccco3)c3ccccc3n2)cc1,·,-2.2,·,·,·,·,·
O=C(N1CCOCC1)N1c2ccccc2Sc2ccccc21,1.3,-0.4,40.3*,-7.3,11.7,·,2.0
CCCCCCN1CC(C(=O)OCC)C(=O)C1=O (stereo not given),·,-0.1,·,·,·,·,·

# Compound activity: PubChem BioAssay, several laboratories
